PubChem BioAssay
The source made the active and inactive calls. The rule behind the calls is not given here.

Molecular target: Protein kinase 7 (PK7), Plasmodium falciparum 3D7 (PF3D7_0213400) (UniProt Q7YTF7)
Experiment: inhibition of Plasmodium PK7 catalytic activity – biochemical, TCAMS antimalarial set, Kinase-Glo luminescence (AID 1159587)
Conditions: recombinant PfPK7, Kinase-Glo ATP depletion luminescence

Sequence of Protein kinase 7 (PK7), Plasmodium falciparum 3D7 (PF3D7_0213400) (Q7YTF7 1-343): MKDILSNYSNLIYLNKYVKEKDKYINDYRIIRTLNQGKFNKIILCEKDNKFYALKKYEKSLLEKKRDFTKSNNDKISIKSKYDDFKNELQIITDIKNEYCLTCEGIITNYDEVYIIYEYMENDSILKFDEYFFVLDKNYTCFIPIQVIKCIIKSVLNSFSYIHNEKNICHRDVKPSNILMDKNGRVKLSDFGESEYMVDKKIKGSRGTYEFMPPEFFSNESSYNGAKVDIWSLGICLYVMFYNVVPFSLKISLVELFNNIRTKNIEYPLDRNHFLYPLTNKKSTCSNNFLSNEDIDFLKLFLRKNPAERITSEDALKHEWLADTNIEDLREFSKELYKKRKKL

How did the outcome turn out when `O=[N+]([O-])c1ccc(-n2nc(Cc3ccccc3)n(Cc3cccc(F)c3)c2=S)c(C(F)(F)F)c1` was run?
The outcome was “inactive”.

With `O=C(NCCN1CCC(c2ncc(-c3ccccc3)o2)CC1)c1ccc(NC(=O)c2ccc(Cl)cc2)cc1` as the compound, how does the outcome read?
Its outcome is “inactive”.

With `CC(C)c1sc(N2CCN(C)CC2)nc1C(=O)Nc1cccc2c1CCCC2` as the compound, how does the outcome read?
The outcome was “inactive”.

How did the outcome turn out when `Cc1ccccc1NC(=O)C1CSCN1C(=O)OCc1ccccc1` (centres undefined) was run?
Its outcome is “inactive”.

For `COc1ccc2ncc(F)c(CCN3C[C@H](CNCc4cc(F)c5c(c4)NC(=O)CO5)[C@H](O)C3)c2n1`, which outcome is on record?
The outcome was “inactive”.

`COc1cc(Br)ccc1N1CCN(CCCCNC(=O)c2ccc(NC(=O)c3ccc(Cl)cc3)cc2)CC1` was tested. Which outcome did it give?
Its outcome is “inactive”.

Which outcome does the source give for `CC(C)CCN1CCC(Oc2ccc(NC(=O)c3ccc4ncccc4c3)cc2Cl)C1` (centres undefined) here?
Its outcome is “inactive”.

How did the outcome turn out when `CC(C)Cc1c(O)nc(SCCN2CCOCC2)[nH]c1=O` was run?
Its outcome is “inactive”.

For `O=C(Nc1cccc(CN2CCCN(Cc3ccc(F)cc3)CC2)c1)c1ccc(Cl)c(Cl)c1`, which outcome is on record?
The outcome was “inactive”.

For `CCC[C@@H]([C@@H](CC1CCCCC1)C(=O)N[C@H](C(=O)Nc1nccs1)[C@H](C)O)N(O)C=O`, which outcome is on record?
The outcome was “inactive”.

`O=C(Nc1ccc(C(=O)N2CCN(CCN3CCN(c4cccc(C(F)(F)F)c4)CC3)CC2)cc1)c1ccc(OC(F)(F)F)cc1` was tested. Which outcome did it give?
Its outcome is “inactive”.

With `c1ccc(CNc2nc(NCCc3cnc[nH]3)nc(NCc3cccc4ccccc34)n2)cc1` as the compound, how does the outcome read?
The outcome was “inactive”.

With `COc1ccc(C2CCN(CCCCNC(=O)c3ccc(NC(=O)c4ccc(Cl)cc4)cc3)CC2)c(C)c1` as the compound, how does the outcome read?
Its outcome is “inactive”.

`c1cncc(Oc2ccc(Nc3ccnc4cc(-c5cccc(CN6CCOCC6)c5)ccc34)cc2)c1` was tested. Which outcome did it give?
Its outcome is “inactive”.
